This is part of a sample that, as a whole, favours compounds with a hit. Of some 83,000 tested, about 20% had one in any assay.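 Assay: single dose, 48 h. Readout: percent growth (0 = no net growth; negative = cell death). Active: <10.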 The source made the active and inactive calls.
How the values were obtained:
Test in all cases: NCI-60 one-dose screen, 48 h (100 = growth as untreated, 0 = no growth, -100 = all killed)
Conditions in all cases: 10 µM unless noted
[1] = system: T-47D breast
[2] = system: BT-549 breast
[3] = system: MDA-MB-435 melanoma
[4] = system: SW-620 colon
[5] = system: MCF7 breast
[6] = system: HCC-2998 colon
[7] = system: KM12 colon
[8] = system: HCT-116 colon

Measured: growth

Cc1nc2nc(N)nc(N)c2nc1C
inactive: [1] 91.2% | [2] 89.4% | [3] 99.5% | [4] 100% | [5] 97.9% | [6] 99% | [7] 102%

NC(N)=Nc1ccc(S(=O)(=O)O)cc1
inactive: [1] 114% | [2] 119% | [3] 106% | [4] 103% | [5] 102% | [8] 107% | [7] 116%

Cc1ccc2c(c1)C(=O)/C(=C/c1ccc(OCC(=O)c3ccccc3)cc1)O2
inactive: [1] 77.8% | [2] 112% | [3] 106% | [4] 108% | [5] 88.7% | [6] 125% | [7] 101%

COc1ccc(-n2cc(-c3ccccc3)c3c(SCC(=O)N/N=C/c4ccc([N+](=O)[O-])cc4)ncnc32)cc1
inactive: [1] 98.7% | [2] 97.8% | [3] 109% | [4] 103% | [5] 92.5% | [6] 97.7% | [7] 101%

COc1cc(OC)c(/C=C/S(=O)(=O)Cc2cnc(OC)c(N)c2)c(OC)c1
inactive: [1] 15.6% | [3] 13.4% | [4] 22.8% | [5] 11.6% | [6] 17.5%
active: [2] 8.01% | [7] 9.75%

C=C1CC[C@@H]2[C@](C)(COC(C)=O)[C@H](OC(C)=O)CC[C@@]2(C)[C@@H]1CC(NCc1ccc(F)cc1)C1=CCOC1=O (stereo not given in full)
inactive: [1] 26.6% | [2] 28.7% | [3] 32.7% | [4] 32% | [5] 16.6% | [8] 33.7% | [7] 46.5%

O=C([C@@H](COCc1ccccc1)N1C(=O)[C@@H](N2C(=O)OC[C@@H]2c2ccccc2)[C@H]1/C=C/c1ccccc1)N1CCC(CCN2CCCCC2)CC1
inactive: [1] 77.2% | [2] 90% | [3] 97.7% | [4] 98% | [5] 74.9% | [6] 84% | [7] 97.1%

COc1cccc(-c2cn3c(ccc4ccccc43)n2)c1
inactive: [1] 46.1% | [2] 37.8% | [4] 26.2% | [5] 17.4% | [6] 68.8% | [7] 34.6%
active: [3] -25.6%

COc1ccc2c(c1)C(=O)/C(=C/c1cccc(OCC(=O)Nc3nc4c(s3)CCCC4)c1)O2
inactive: [1] 47.1% | [3] 27.3% | [5] 21.9%
active: [2] -65.4% | [4] -61.6% | [6] -66.7% | [7] -68.3%

Cc1cc(Cl)ccc1Nc1nc(C(F)(F)F)ccc1C(=O)N/N=C/c1ccc(F)cc1
active: [2] 3.74% | [5] -15.2% | [8] 8.67% | [7] 7.78%
inactive: [1] 28.4% | [3] 31.9% | [4] 12.7%

COC(=O)[C@@H]1CC[C@]2(C)[C@H](CC[C@@H]3O[C@@]32C)[C@@]1(C)CC(=O)c1ccoc1
inactive: [1] 105% | [2] 105% | [3] 104% | [4] 88.3% | [5] 93% | [6] 93.1% | [7] 108%

CCCCCCCCCCCCCCCCCCSC1=CC(=O)C(OC)=C(OC)C1=O
inactive: [1] 87.9% | [2] 111% | [3] 68.2% | [4] 81.5% | [5] 96.8% | [8] 97.9% | [7] 94.4%

COC(/C=C/c1ccc([N+](=O)[O-])cc1)OC
inactive: [1] 52% | [2] 118% | [3] 96.8% | [4] 85.2% | [5] 77.2% | [8] 27.3% | [7] 110%

COc1cc(-c2c3sc(=O)[nH]c3nc3c2c(=O)[nH]n3C(C)C)cc2c1OCO2
inactive: [1] 105% | [2] 105% | [3] 104% | [4] 104% | [5] 91.7% | [8] 106% | [7] 101%

Nc1c(C(=O)Nc2ccccc2)sc2nc3c(cc12)CN(CCc1ccccc1)CC3
inactive: [1] 88.1% | [2] 104% | [3] 102% | [4] 91.3% | [5] 85.8% | [6] 99% | [7] 98.8%

C[C@@H]1CC[C@@H]2[C@@H]1[C@H](OC(=O)/C=C/c1ccccc1)[C@]1(c3ccccc3)C[C@@H](OC(=O)CO)[C@@]2(C)O1
inactive: [1] 89.5% | [2] 17.1% | [3] 99.2% | [4] 96.6% | [5] 84.3% | [6] 99.4% | [7] 96%

CCCCCCCCCCCCCCCCCCNC(=O)[C@H]1CSC(c2ccc(OC)c(F)c2)N1 (stereo not given in full)
active: [1] -62.5% | [2] -60.2% | [3] -83% | [4] -60.2% | [5] -67.9% | [8] -72.7% | [7] -50.2%

COc1ccc(-c2csc(NC(=O)CN3CCN(c4cc5c(cc4F)c(=O)c(C(=O)O)cn5C4CC4)CC3)n2)cc1
inactive: [1] 16.6% | [3] 14.4% | [4] 16% | [5] 12.8% | [6] 36.4% | [7] 15.3%
active: [2] 9.62%

COc1ccccc1/C=C(/C(=O)c1ccccc1)c1ccccc1
inactive: [1] 103% | [2] 92.4% | [3] 107% | [4] 101% | [5] 110% | [8] 83.5% | [7] 98.1%

COc1cc(C#N)cc(OC)c1OCCN(CCOc1c(OC)cc(C#N)cc1OC)S(=O)(=O)c1ccc(C)cc1
inactive: [1] 96.3% | [2] 107% | [3] 114% | [4] 99.6% | [5] 108% | [6] 94.8% | [7] 108%

CCN(CC)CC(C)(C)C(=O)/C=C/c1ccccc1
inactive: [2] 46% | [3] 40% | [4] 35.4% | [6] 79.3% | [7] 53.9%
active: [5] 5.47%

CCCCCN(CCCCC)CCC[C@@H](C)[C@H]1CC[C@H]2[C@@H]3[C@H](OCCCN)C[C@@H]4C[C@H](OCCCN)CC[C@]4(C)[C@H]3C[C@H](OCCCN)[C@]12C
inactive: [1] 68.1% | [2] 55% | [4] 45.9% | [5] 74.8% | [6] 59.6% | [7] 22.5%
active: [3] -13.6%

CNC(=O)c1cc(Oc2ccc3nc(NC(=O)Nc4ccc(CN5CCOCC5)c(C(F)(F)F)c4)sc3c2)ccn1
active: [5] 6.95% | [7] 6.28%
inactive: [1] 22.7% | [2] 12.2% | [3] 13% | [4] 27.4% | [6] 32.3%

COc1ccc(CN2C(=O)/C(=C\c3cc(OC)c(OC)c(OC)c3)c3cc(OC)ccc32)cc1
inactive: [2] 27.1%
active: [1] -0.59% | [3] -0.0336% | [4] -64.1% | [5] 7.67% | [7] -86%

CCOC(=O)C12CCCC1=CC(=O)CC2 (stereo not given)
inactive: [2] 110% | [3] 112% | [4] 109% | [5] 101% | [8] 105% | [6] 105% | [7] 106%

CC/C(=C(\c1ccccc1)c1ccc(OCCNC)cc1)c1ccccc1
active: [2] -91.2% | [3] -93.8% | [4] -57.6% | [5] -95.8% | [8] -96% | [6] -99.7% | [7] -77.7%

Nc1ccc(N2CCOCC2)cc1
inactive: [1] 88.1% | [2] 82.1% | [4] 111% | [5] 88.8% | [8] 98% | [6] 96.9% | [7] 115%

COc1ccc2nc3cc(Cl)ccc3c(N3CCN(c4nccc(Nc5ccccc5)n4)CC3)c2c1
inactive: [1] 23.3% | [3] 62% | [4] 59.7% | [5] 24.3% | [8] 16.3% | [7] 63.1%

Cc1cc2c(cc1C)NC1=C(N2)OC(c2c3ccccc3cc3ccccc23)C1=O (stereo not given)
inactive: [4] 19.3%
active: [2] 0.106% | [3] -7.13% | [5] 5.73% | [8] -5.82% | [6] 7.57% | [7] 9.94%

Reference: PubChem BioAssay (NCI)
